{"source": "PubChem BioAssay", "key": {"[1]": {"target": "6-phosphogluconate dehydrogenase, decarboxylating (Homo sapiens) (UniProt P52209)", "sequence (P52209 whole entry, looked up)": "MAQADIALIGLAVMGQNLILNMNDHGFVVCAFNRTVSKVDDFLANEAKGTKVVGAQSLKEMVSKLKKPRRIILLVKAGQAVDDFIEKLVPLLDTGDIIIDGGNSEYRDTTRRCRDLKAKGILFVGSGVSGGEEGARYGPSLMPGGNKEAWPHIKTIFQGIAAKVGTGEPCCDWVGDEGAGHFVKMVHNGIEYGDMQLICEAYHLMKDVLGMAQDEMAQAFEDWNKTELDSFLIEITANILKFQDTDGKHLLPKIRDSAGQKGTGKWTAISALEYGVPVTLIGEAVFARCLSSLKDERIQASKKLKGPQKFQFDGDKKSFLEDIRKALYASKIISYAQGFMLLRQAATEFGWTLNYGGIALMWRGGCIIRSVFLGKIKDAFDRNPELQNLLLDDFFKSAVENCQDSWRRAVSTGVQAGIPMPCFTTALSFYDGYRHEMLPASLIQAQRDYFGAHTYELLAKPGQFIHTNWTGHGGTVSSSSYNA", "test": "6PGD enzyme inhibitors, primary screen, biochemical, human, recombinant enzyme, NADPH absorbance (AID 1159550)", "conditions": "recombinant 6PGD, NADPH absorbance 341 nm; at 10 µM; stronger effect = higher value"}, "[2]": {"target": "Mitogen-activated protein kinase 7 (Homo sapiens) (UniProt Q13164)", "sequence (Q13164 whole entry, looked up, the tested form may be a part)": "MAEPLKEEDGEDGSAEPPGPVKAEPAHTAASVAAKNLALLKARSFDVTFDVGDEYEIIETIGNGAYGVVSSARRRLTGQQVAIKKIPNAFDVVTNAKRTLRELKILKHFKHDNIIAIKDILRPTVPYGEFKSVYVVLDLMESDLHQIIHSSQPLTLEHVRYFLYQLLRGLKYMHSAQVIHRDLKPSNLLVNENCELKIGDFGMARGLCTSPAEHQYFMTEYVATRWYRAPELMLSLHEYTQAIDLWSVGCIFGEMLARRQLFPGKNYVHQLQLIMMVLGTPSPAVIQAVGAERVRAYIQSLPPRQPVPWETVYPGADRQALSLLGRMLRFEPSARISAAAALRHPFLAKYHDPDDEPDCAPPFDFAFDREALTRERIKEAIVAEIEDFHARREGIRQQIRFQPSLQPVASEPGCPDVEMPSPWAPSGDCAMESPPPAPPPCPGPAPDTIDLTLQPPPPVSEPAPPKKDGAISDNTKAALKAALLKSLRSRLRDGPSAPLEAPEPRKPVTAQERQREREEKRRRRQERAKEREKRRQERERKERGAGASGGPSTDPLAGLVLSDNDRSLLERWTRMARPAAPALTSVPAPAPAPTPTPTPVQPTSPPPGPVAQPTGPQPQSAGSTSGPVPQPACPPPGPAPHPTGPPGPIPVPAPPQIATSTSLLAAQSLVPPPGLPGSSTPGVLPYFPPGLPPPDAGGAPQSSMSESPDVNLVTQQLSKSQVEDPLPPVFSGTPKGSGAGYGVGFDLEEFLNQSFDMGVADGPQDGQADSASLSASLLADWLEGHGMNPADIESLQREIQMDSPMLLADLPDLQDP", "test": "ERK5 transactivation activators in reporter cells, primary screen, cell-based, HTS (AID 1508626;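 active = luciferase signal above three times the same-plate solvent-only control wells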;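 also: luciferase driven by Gal4-ERK5 fusion binding five Gal4 sites before minimal TATA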)", "conditions": "HeLa Gal4-ERK5 transactivation, 18 h, at 5 µM, stronger effect = higher value"}, "[3]": {"test": "survival rescue of mitochondrial mutant cells in low glucose, primary screen, MELAS cybrids, Rieske KO mouse fibroblasts, CellTiter-Glo (AID 1508586;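 active = mean z-score across replicates of 1.96 or higher in either the MELAS or the Rieske mutant cell line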;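 also: z relative to plate mean and SD of compound and empty wells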)"}, "[4]": {"target": "NAD(+) hydrolase SARM1 (Homo sapiens) (UniProt Q6SZW1)", "sequence (Q6SZW1 whole entry, looked up)": "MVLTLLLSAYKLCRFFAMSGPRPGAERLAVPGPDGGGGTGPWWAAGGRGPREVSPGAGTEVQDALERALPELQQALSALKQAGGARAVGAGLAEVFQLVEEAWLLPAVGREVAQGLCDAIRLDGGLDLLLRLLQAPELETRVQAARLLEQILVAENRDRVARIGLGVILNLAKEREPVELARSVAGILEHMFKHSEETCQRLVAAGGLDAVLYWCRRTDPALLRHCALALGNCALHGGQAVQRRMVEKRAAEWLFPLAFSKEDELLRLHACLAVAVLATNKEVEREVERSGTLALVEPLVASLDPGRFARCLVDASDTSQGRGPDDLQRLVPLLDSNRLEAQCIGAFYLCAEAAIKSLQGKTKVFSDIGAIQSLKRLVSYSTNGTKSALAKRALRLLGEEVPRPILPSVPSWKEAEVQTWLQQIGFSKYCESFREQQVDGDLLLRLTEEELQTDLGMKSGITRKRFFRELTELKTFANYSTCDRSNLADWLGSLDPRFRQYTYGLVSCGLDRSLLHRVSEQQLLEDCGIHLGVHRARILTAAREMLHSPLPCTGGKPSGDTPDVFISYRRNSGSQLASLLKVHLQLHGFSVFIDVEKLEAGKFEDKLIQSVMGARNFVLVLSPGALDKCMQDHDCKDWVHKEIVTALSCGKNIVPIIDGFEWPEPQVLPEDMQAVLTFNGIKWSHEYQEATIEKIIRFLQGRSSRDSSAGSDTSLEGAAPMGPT", "test": "SARM1 TIR NADase inhibitors, cell lysate, NAD-Glo luminescence (AID 1508614;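 active = compound whose remaining NAD level is above about 45 nM, limit read from the data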)", "conditions": "SAM-TIR HEK293T lysate NADase, at 1 µM, stronger effect = higher value"}, "[5]": {"test": "hESC survival regulators, cell-based (AID 493140; call rule not given here;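 also: cells exposed to compounds for four days before counting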)", "conditions": "human embryonic stem cell survival screen; stronger effect = higher value"}, "[6]": {"test": "liver-stage malaria parasite growth inhibition, primary screen, cell-based, HepG2, luciferase luminescence, HepG2 viability (AID 624349; in the data active = parasite load remaining mostly below about 12%, no sharp cut-off; inactive = mostly above about 10%;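 also: 100% = mean of DMSO negative control wells on the same plate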)", "conditions": "P. berghei liver stage in HepG2, luciferase luminescence, concentration not given here; parasite load remaining: stronger effect = lower value; viability: measured here: HepG2 viability without parasites"}, "[7]": {"test": "sensitizers of A549 cells to miR-34 induction, primary screen, imaging, A549 dox-inducible miR-34, nuclei and caspase counts (AID 1347080;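 active = compounds whose cell count with miR-34 switched on is under 0.7 times the count with it off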)", "conditions": "A549 miR-34 inducible, Hoechst nuclei count, 48 h"}, "[8]": {"target": "ATP-dependent translocase ABCB1 (Homo sapiens) (UniProt P08183)", "sequence (P08183 whole entry, looked up)": "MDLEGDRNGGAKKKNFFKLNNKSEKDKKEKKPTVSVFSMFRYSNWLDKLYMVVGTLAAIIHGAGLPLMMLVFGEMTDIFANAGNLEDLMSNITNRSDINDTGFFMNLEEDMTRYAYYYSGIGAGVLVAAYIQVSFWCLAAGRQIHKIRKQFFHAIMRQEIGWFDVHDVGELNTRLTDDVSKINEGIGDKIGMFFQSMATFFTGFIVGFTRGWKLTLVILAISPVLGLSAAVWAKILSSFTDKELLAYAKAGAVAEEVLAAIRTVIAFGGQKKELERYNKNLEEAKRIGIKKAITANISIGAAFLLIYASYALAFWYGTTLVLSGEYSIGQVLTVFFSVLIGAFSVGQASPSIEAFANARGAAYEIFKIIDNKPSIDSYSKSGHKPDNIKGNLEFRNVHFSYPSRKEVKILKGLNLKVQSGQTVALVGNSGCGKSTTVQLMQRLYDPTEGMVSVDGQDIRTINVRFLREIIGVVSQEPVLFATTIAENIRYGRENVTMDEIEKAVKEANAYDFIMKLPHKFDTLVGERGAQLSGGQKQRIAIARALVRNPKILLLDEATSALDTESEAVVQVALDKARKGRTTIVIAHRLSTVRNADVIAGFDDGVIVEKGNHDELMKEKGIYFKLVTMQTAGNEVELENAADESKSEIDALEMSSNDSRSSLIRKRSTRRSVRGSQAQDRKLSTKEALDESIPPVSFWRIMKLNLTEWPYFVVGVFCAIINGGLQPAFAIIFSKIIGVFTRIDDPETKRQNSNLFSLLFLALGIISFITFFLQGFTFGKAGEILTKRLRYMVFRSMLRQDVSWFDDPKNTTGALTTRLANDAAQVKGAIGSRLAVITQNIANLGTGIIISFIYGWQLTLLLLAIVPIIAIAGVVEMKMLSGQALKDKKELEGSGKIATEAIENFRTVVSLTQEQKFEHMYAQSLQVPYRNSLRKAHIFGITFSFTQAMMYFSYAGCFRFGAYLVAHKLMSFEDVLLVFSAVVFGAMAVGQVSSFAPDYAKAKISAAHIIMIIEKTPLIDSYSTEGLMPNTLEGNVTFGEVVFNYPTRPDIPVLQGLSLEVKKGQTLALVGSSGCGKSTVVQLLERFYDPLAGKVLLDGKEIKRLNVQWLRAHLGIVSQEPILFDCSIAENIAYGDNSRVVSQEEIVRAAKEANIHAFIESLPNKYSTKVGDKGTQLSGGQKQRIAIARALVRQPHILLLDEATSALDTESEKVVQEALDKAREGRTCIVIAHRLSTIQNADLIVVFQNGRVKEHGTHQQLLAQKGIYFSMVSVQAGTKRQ", "test": "MDR1 (ABCB1) efflux transporter inhibition, cell-based (AID 377; in the data active = fluorescence slope change above about 50%)", "conditions": "MDR1-expressing cells, fluorescent substrate accumulation slope; stronger effect = higher value; concentration not given here"}, "[9]": {"conditions": "MELAS cybrid survival, CellTiter-Glo 48 h, stronger effect = higher value"}, "[10]": {"conditions": "Rieske KO mouse fibroblast survival, CellTiter-Glo 72 h"}, "[11]": {"conditions": "stronger effect = lower value, cell number ratio, induced over uninduced"}, "[12]": {"conditions": "measured here: relative caspase fold change +Dox/-Dox"}, "[13]": {"conditions": "measured here: total cells with miR-34 induction, stronger effect = lower value"}, "[14]": {"conditions": "measured here: total cells without miR-34 induction"}}, "note": "Values joined by “and” are separate entries in the source; they are usually repeats but may differ in a detail not shown here. Equal values may be shown once. Records with an inconclusive call do not appear. Active and inactive are the calls of the source.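 The calls were made as follows, unless noted: active = at least 20% inhibition of 6-phosphogluconate dehydrogenase activity; inactive = the rest.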", "data": [{"smiles": "O=C(O)CN(CC(=O)O)Cc1cc2c(cc1O)Oc1cc(O)c(CN(CC(=O)O)CC(=O)O)cc1C21OC(=O)c2ccccc21", "values": [{"measurement": "inhibition", "setting": "[1]", "value": "-1.59% (inactive)"}, {"measurement": "luciferase signal", "setting": "[2]", "value": "140 AU (inactive)"}]}, {"smiles": "C[C@@H]1C[C@H]2[C@@H]3C[C@H](F)C4=CC(=O)C=C[C@]4(C)[C@@]3(F)[C@@H](O)C[C@]2(C)[C@@]1(O)C(=O)COC(=O)C(C)(C)C", "values": [{"measurement": "inhibition", "setting": "[1]", "value": "8.08% (inactive)"}, {"measurement": "z-score", "setting": "[3]; [9]", "value": "0.627 (inactive)"}, {"measurement": "z-score", "setting": "[3]; [10]", "value": 0.671}, {"measurement": "remaining NAD", "setting": "[4]", "value": "10 nM (inactive)"}]}, {"smiles": "C=C1C[C@]23C[C@@]1(O)CC[C@H]2[C@@]12C=C[C@H](O)[C@@](C)(C(=O)O1)[C@H]2[C@@H]3C(=O)O", "values": [{"measurement": "survival", "setting": "[5]", "value": "1.25 (inactive)"}, {"measurement": "parasite load remaining", "setting": "[6]", "value": "101% (inactive)"}, {"measurement": "viability", "setting": "[6]", "value": 80.4, "unit": "%"}, {"measurement": "inhibition", "setting": "[1]", "value": "-0.284% (inactive)"}, {"measurement": "fold change", "setting": "[7]; [11]", "value": "0.973 (inactive)"}, {"measurement": "fold change", "setting": "[7]; [12]", "value": 0.674}, {"measurement": "cell count", "setting": "[7]; [13]", "value": 8110}, {"measurement": "cell count", "setting": "[7]; [14]", "value": 8340}, {"measurement": "luciferase signal", "setting": "[2]", "value": "40 AU (inactive)"}]}, {"smiles": "CC1=CC(=O)C2=C(C)CC[C@@H]3[C@H](OC(=O)[C@H]3C)[C@@H]12", "values": [{"measurement": "survival", "setting": "[5]", "value": "21.9 (inactive)"}, {"measurement": "parasite load remaining", "setting": "[6]", "value": "69.2% (inactive)"}, {"measurement": "viability", "setting": "[6]", "value": 75.3, "unit": "%"}, {"measurement": "inhibition", "setting": "[1]", "value": "-50% (inactive)"}, {"measurement": "fold change", "setting": "[7]; [11]", "value": "0.934 (inactive)"}, {"measurement": "fold change", "setting": "[7]; [12]", "value": 0.653}, {"measurement": "cell count", "setting": "[7]; [13]", "value": 9100}, {"measurement": "cell count", "setting": "[7]; [14]", "value": 9750}, {"measurement": "luciferase signal", "setting": "[2]", "value": "76 AU (inactive)"}]}, {"smiles": "O=C(OC[C@H]1O[C@@H](OC(=O)c2cc(O)c(O)c(OC(=O)c3cc(O)c(O)c(O)c3)c2)[C@H](OC(=O)c2cc(O)c(O)c(OC(=O)c3cc(O)c(O)c(O)c3)c2)[C@@H](OC(=O)c2cc(O)c(O)c(OC(=O)c3cc(O)c(O)c(O)c3)c2)[C@@H]1OC(=O)c1cc(O)c(O)c(OC(=O)c2cc(O)c(O)c(O)c2)c1)c1cc(O)c(O)c(OC(=O)c2cc(O)c(O)c(O)c2)c1", "values": [{"measurement": "inhibition", "setting": "[1]", "value": "12.6% (inactive)"}, {"measurement": "remaining NAD", "setting": "[4]", "value": "10 nM (inactive)"}, {"measurement": "luciferase signal", "setting": "[2]", "value": "32 AU (inactive)"}]}, {"smiles": "CC[C@@H](C(=O)[C@@H](C)[C@@H](O)[C@H](C)CCc1ccc(C)c(O)c1C(=O)O)[C@H]1O[C@](CC)([C@H]2CC[C@](O)(CC)[C@H](C)O2)C[C@@H]1C", "values": [{"measurement": "parasite load remaining", "setting": "[6]", "value": "-0.295% (active)"}, {"measurement": "viability", "setting": "[6]", "value": 110, "unit": "%"}, {"measurement": "inhibition", "setting": "[1]", "value": "-6.18% (inactive)"}, {"measurement": "fold change", "setting": "[7]; [11]", "value": "1.02 (inactive)"}, {"measurement": "fold change", "setting": "[7]; [12]", "value": 1.03}, {"measurement": "cell count", "setting": "[7]; [13]", "value": 2440}, {"measurement": "cell count", "setting": "[7]; [14]", "value": 2390}, {"measurement": "luciferase signal", "setting": "[2]", "value": "44 AU (inactive)"}]}, {"smiles": "CCCCC[C@@H](O)[C@H]1C(=O)O[C@H](C)[C@@H](O)/C=C/C=C/C=C/C=C/C=C(\\C)[C@@H](O)C[C@H](O)C[C@H](O)C[C@H](O)C[C@H](O)C[C@H](O)C[C@@H]1O", "values": [{"measurement": "inhibition", "setting": "[1]", "value": "6.12% (inactive)"}, {"measurement": "fold change", "setting": "[7]; [11]", "value": "1.04 (inactive)"}, {"measurement": "fold change", "setting": "[7]; [12]", "value": 1.06}, {"measurement": "cell count", "setting": "[7]; [13]", "value": 6150}, {"measurement": "cell count", "setting": "[7]; [14]", "value": 5900}, {"measurement": "luciferase signal", "setting": "[2]", "value": "72 AU (inactive)"}]}, {"smiles": "C[N+](C)(C)CCOP(=O)([O-])OP(=O)(O)OC[C@H]1O[C@@H](n2ccc(N)nc2=O)[C@H](O)[C@@H]1O", "values": [{"measurement": "inhibition", "setting": "[1]", "value": "-4.56% (inactive)"}, {"measurement": "remaining NAD", "setting": "[4]", "value": "10 nM (inactive)"}, {"measurement": "luciferase signal", "setting": "[2]", "value": "76 AU (inactive)"}]}, {"smiles": "COC(=O)[C@H]1[C@H]2C[C@H]3c4[nH]c5ccccc5c4CCN3C[C@@H]2CC[C@@H]1O", "values": [{"measurement": "fluorescence slope change", "setting": "[8]", "value": "53.3% (active)"}, {"measurement": "survival", "setting": "[5]", "value": "13.8 (inactive)"}, {"measurement": "parasite load remaining", "setting": "[6]", "value": "108% (inactive) and 79.2% (inactive)"}, {"measurement": "viability", "setting": "[6]", "value": "116% and 77.6%"}, {"measurement": "inhibition", "setting": "[1]", "value": "7.89% (inactive)"}, {"measurement": "fold change", "setting": "[7]; [11]", "value": "0.836 (inactive)"}, {"measurement": "fold change", "setting": "[7]; [12]", "value": 1.95}, {"measurement": "cell count", "setting": "[7]; [13]", "value": 8660}, {"measurement": "cell count", "setting": "[7]; [14]", "value": 10400}, {"measurement": "luciferase signal", "setting": "[2]", "value": "44 AU (inactive)"}]}, {"smiles": "CN1[C@@H]2CC[C@H]1CC(OC(c1ccccc1)c1ccccc1)C2", "note": "(some centres undefined)", "values": [{"measurement": "inhibition", "setting": "[1]", "value": "13.6% (inactive)"}, {"measurement": "z-score", "setting": "[3]; [9]", "value": "-0.23 (inactive)"}, {"measurement": "z-score", "setting": "[3]; [10]", "value": 0.0522}, {"measurement": "luciferase signal", "setting": "[2]", "value": "52 AU (inactive)"}]}, {"smiles": "O=C(O)c1cc(O)c2c(c1)[C@H]([C@H]1c3cc(C(=O)O)cc(O)c3C(=O)c3c(O[C@@H]4O[C@H](CO)[C@@H](O)[C@H](O)[C@H]4O)cccc31)c1cccc(O[C@@H]3O[C@H](CO)[C@@H](O)[C@H](O)[C@H]3O)c1C2=O", "values": [{"measurement": "inhibition", "setting": "[1]", "value": "6.02% (inactive)"}, {"measurement": "remaining NAD", "setting": "[4]", "value": "11 nM (inactive)"}, {"measurement": "luciferase signal", "setting": "[2]", "value": "76 AU (inactive)"}]}, {"smiles": "CN(C)CC/C=C1/c2ccccc2Sc2ccc(Cl)cc21", "values": [{"measurement": "fluorescence slope change", "setting": "[8]", "value": "115% (active)"}, {"measurement": "survival", "setting": "[5]", "value": "1.25 (inactive)"}, {"measurement": "parasite load remaining", "setting": "[6]", "value": "63.4% (inactive)"}, {"measurement": "viability", "setting": "[6]", "value": 75.2, "unit": "%"}, {"measurement": "inhibition", "setting": "[1]", "value": "-16.6% (inactive)"}, {"measurement": "remaining NAD", "setting": "[4]", "value": "10 nM (inactive)"}]}, {"smiles": "CC(=O)O[C@H]1C[C@@]2(C)[C@@H](C[C@@H](O)[C@H]3[C@@]4(C)CC[C@@H](O)[C@@H](C)[C@@H]4CC[C@@]32C)/C1=C(\\CCC=C(C)C)C(=O)O", "values": [{"measurement": "survival", "setting": "[5]", "value": "5.08 (inactive)"}, {"measurement": "parasite load remaining", "setting": "[6]", "value": "64.8% (inactive)"}, {"measurement": "viability", "setting": "[6]", "value": 78.6, "unit": "%"}, {"measurement": "inhibition", "setting": "[1]", "value": "4.42% (inactive)"}, {"measurement": "remaining NAD", "setting": "[4]", "value": "10 nM (inactive)"}, {"measurement": "luciferase signal", "setting": "[2]", "value": "128 AU (inactive)"}]}, {"smiles": "CC(=O)NC(CC(C)C)C(=O)O", "note": "(centres undefined)", "values": [{"measurement": "inhibition", "setting": "[1]", "value": "4.75% (inactive)"}, {"measurement": "remaining NAD", "setting": "[4]", "value": "10 nM (inactive)"}]}, {"smiles": "CO[C@H]1C[C@H](O[C@@H]2/C(C)=C/C[C@@H]3C[C@@H](C[C@]4(CC[C@H](C)[C@@H](C5CCCCC5)O4)O3)OC(=O)[C@@H]3C=C(C)/C(=N/O)[C@H]4OC/C(=C\\C=C\\[C@@H]2C)[C@]43O)O[C@@H](C)[C@@H]1O", "values": [{"measurement": "inhibition", "setting": "[1]", "value": "-18% (inactive)"}, {"measurement": "remaining NAD", "setting": "[4]", "value": "23 nM (inactive)"}, {"measurement": "luciferase signal", "setting": "[2]", "value": "36 AU (inactive)"}]}, {"smiles": "CC(C)CCC[C@@H](C)[C@H]1CC[C@H]2[C@@H]3CC=C4C[C@@H](O)CC[C@]4(C)[C@H]3CC[C@]12C", "values": [{"measurement": "inhibition", "setting": "[1]", "value": "2.5% (inactive)"}, {"measurement": "remaining NAD", "setting": "[4]", "value": "10 nM (inactive)"}, {"measurement": "luciferase signal", "setting": "[2]", "value": "52 AU (inactive)"}]}, {"smiles": "CCc1cn([C@H]2C[C@H](O)[C@@H](CO)O2)c(=O)[nH]c1=O", "values": [{"measurement": "inhibition", "setting": "[1]", "value": "-4.52% (inactive)"}, {"measurement": "remaining NAD", "setting": "[4]", "value": "10 nM (inactive)"}, {"measurement": "luciferase signal", "setting": "[2]", "value": "64 AU (inactive)"}]}]}
